Assay results reported in PubChem BioAssay AID1159580 (chemical genetic matrix, 2015).
Values joined by “and” are separate entries in the source; they are usually repeats but may differ in a detail not shown here. Equal entries are not always repeated. The whole screen tested about 5,500 compounds, of which about 2,000 (36%) were called active. Roughly 18% stayed inconclusive and do not appear here. No stated cut-off is given here; in the data, active means normalized growth mostly below about 0.91 (no sharp cut-off); inconclusive means no clear call, values can overlap the other calls; inactive means mostly above about 0.92. Some of the results follow.

Experiment: chemical genetic growth profiling, strain panel (AID 1159580);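 further: tested at 20 µM; growth read once vehicle control cultures reached saturation at 30 °C; 1 = growth at the plate median or of vehicle wells; lower values mean less growth of the strain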
Conditions: S. cerevisiae deletion strains, growth OD

Measured: normalized growth

Fc1cccc(Cl)c1CSc1nncn1-c1ccc(OCc2ccccc2)cc1
inactive: locus YAL013W, strain DEP1, active compounds read low 0.976 | locus YAR019C, strain CDC15, active compounds read low 0.991 | locus YBL105C, strain PKC1, active compounds read low 1.01 | locus YBR135W, strain CKS1, active compounds read low 1 | locus YBR136W, strain MEC1, active compounds read low 1 | locus YBR160W, strain CDC28, active compounds read low 1.01 | locus YBR229C, strain ROT2, active compounds read low 0.991 | locus YCL061C, strain MRC1, active compounds read low 0.968 | locus YDL017W, strain CDC7, active compounds read low 1.01 | locus YDL028C, strain MPS1, active compounds read low 1 | locus YDL101C, strain DUN1, active compounds read low 0.997 and 0.986 | locus YDL108W, strain KIN28, active compounds read low 1 | locus YDL132W, strain cdc53, active compounds read low 0.994 | locus YDL214C, strain PRR2, active compounds read low 0.97 | locus YDR052C, strain DBF4, active compounds read low 0.996 | locus YDR054C, strain cdc34, active compounds read low 1.01 | locus YDR150W, strain NUM1, active compounds read low 0.909 | locus YDR226W, strain ADK1, active compounds read low 0.999 | locus YDR477W, strain SNF1, active compounds read low 0.983 | locus YEL061C, strain CIN8, active compounds read low 0.956 | locus YER123W, strain YCK3, active compounds read low 0.958 | locus YER133W, strain GLC7, active compounds read low 0.974 | locus YFL009W, strain cdc4, active compounds read low 1.01 | locus YFL029C, strain CAK1, active compounds read low 1 | locus YFR003C, strain YPI1, active compounds read low 1.01 | locus YFR019W, strain FAB1, active compounds read low 0.955 | locus YFR028C, strain CDC14, active compounds read low 0.997 | locus YGR040W, strain KSS1, active compounds read low 0.979 | locus YGR052W, strain FMP48, active compounds read low 1.05 | locus YGR078C, strain PAC10, active compounds read low 0.984 | locus YGR092W, strain DBF2, active compounds read low 0.988 | locus YHR030C, strain SLT2, active compounds read low 0.811 and 1.12 | locus YHR079C, strain IRE1, active compounds read low 1.03 | locus YHR082C, strain KSP1, active compounds read low 1.24 | locus YHR087W, strain rtc3, active compounds read low 0.983 | locus YHR205W, strain SCH9, active compounds read low 0.955 | locus YIL147C, strain SLN1, active compounds read low 1 | locus YJL095W, strain BCK1, active compounds read low 1.04 | locus YJL128C, strain PBS2, active compounds read low 1.01 | locus YJL157C, strain FAR1, active compounds read low 0.969 | locus YJR016C, strain ILV3, active compounds read low 0.997 | locus YJR043C, strain POL32, active compounds read low 0.98 | locus YJR066W, strain TOR1 (second series), active compounds read low 0.967 | locus YJR066W, strain TOR1, active compounds read low 1.23 | locus YJR075W, strain HOC1, active compounds read low 0.988 | locus YKL048C, strain ELM1, active compounds read low 0.977 | locus YKL067W, strain YNK1, active compounds read low 0.999 | locus YKL101W, strain HSL1, active compounds read low 0.989 | locus YKL190W, strain CNB1, active compounds read low 0.985 | locus YKL193C, strain SDS22, active compounds read low 0.996 | locus YKL203C, strain TOR2, active compounds read low 1.06 | locus YLR039C, strain RIC1, active compounds read low 0.792 | locus YLR058C, strain SHM2 (second series), active compounds read low 0.991 | locus YLR085C, strain ARP6, active compounds read low 0.831 | locus YLR113W, strain HOG1, active compounds read low 1.01 | locus YLR133W, strain CKI1, active compounds read low 0.949 | locus YLR262C, strain YPT6, active compounds read low 0.838 | locus YLR403W, strain SFP1, active compounds read low 0.965 | locus YML070W, strain DAK1, active compounds read low 0.958 | locus YML094W, strain GIM5, active compounds read low 0.948 | locus YMR001C, strain CDC5, active compounds read low 1 | locus YMR205C, strain PFK2 (second series), active compounds read low 0.965 | locus YMR219W, strain ESC1, active compounds read low 0.985 | locus YMR263W, strain SAP30, active compounds read low 0.963 | locus YMR277W, strain FCP1, active compounds read low 0.988 | locus YNL006W, strain LST8, active compounds read low 0.994 | locus YNL020C, strain ARK1, active compounds read low 0.963 | locus YNL153C, strain GIM3, active compounds read low 0.977 | locus YNL161W, strain CBK1, active compounds read low 0.973 | locus YNL183C, strain NPR1, active compounds read low 0.98 | locus YNL207W, strain RIO2, active compounds read low 1 | locus YNL222W, strain SSU72, active compounds read low 0.995 | locus YNL298W, strain CLA4 (second series), active compounds read low 0.929 | locus YNL307C, strain MCK1 (second series), active compounds read low 0.963 | locus YNL322C, strain KRE1, active compounds read low 0.988 | locus YNR030W, strain Alg12, active compounds read low 0.964 | locus YOL078W, strain AVO1, active compounds read low 0.977 | locus YOL136C, strain PFK27, active compounds read low 0.952 | locus YOR061W, strain CKA2, active compounds read low 0.982 | locus YOR119C, strain RIO1, active compounds read low 1.04 | locus YOR231W, strain MKK1, active compounds read low 1.05 | locus YOR329C, strain SCD5, active compounds read low 1 | locus YPL031C, strain PHO85, active compounds read low 0.986 | locus YPL055C, strain LGE1, active compounds read low 0.847 | locus YPL153C, strain RAD53, active compounds read low 0.992 | locus YPL204W, strain HRR25, active compounds read low 0.973 | locus YPL209C, strain IPL1, active compounds read low 0.994 | locus YPL241C, strain CIN2, active compounds read low 0.949 | locus YPL256C, strain CLN2, active compounds read low 0.983 | locus YPR025C, strain CCL1, active compounds read low 1.01 | locus YPR106W, strain ISR1, active compounds read low 0.987 | locus YPR111W, strain DBF20, active compounds read low 0.986 | locus YPR135W, strain CTF4, active compounds read low 0.832 | strain NNK1, active compounds read low 0.984 | strain TSCII, active compounds read low 0.986
